The list is not random: actives were taken first. Their share in the collection is about 14%.
Pf growth 96h – inhibits malaria parasite growth, 96 h; P. falciparum luciferase reporter growth, 96 h; Potency, µM (doses to about 28.7 µM), actives largely listed as inhibitors; 320,000 tested, 6.9% active; AID 504834
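Two parasite generations (96 h, 37 C, 5% CO2) of compound exposure in infected erythrocytes (0.05% parasitemia, 2% hematocrit). Luciferase-reporter P. falciparum; decreased luminescence indicates inhibited growth, aimed at apicoplast-acting delayed death.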
Sm TGR block – blocks Schistosoma mansoni thioredoxin glutathione reductase; purified TGR, DTNB reduction, TNB absorbance 405 nm; Potency, µM (titrated, usually from 114 µM), actives largely listed as inhibitors; AID 485364; Q962Y6; 360,000 tested, 3% active; also: nearly all actives have a fitted effect of over 60% in size
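Kinetic colorimetric format: TGR-catalysed, NADPH-driven DTNB reduction monitored via TNB absorbance. Enzyme dispensed at 20 nM; compound exposure 15 min at room temperature before reaction start.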
HCMV antiviral – inhibitors of human cytomegalovirus; 410,000 tested, 4.5% active; HFF cells, HCMV-luciferase reporter, 72 h; hits give low values; activity change, negative = inhibition, % at 57.5 µM; in the data active = activity change below about -60%; inconclusive = no clear call, values can overlap the other calls; inactive = above about -39%
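Inhibition of viral replication was scored as loss of reporter luminescence in HFFs infected with HCMV-luciferase (MOI 1 PFU/cell) for 72 h; compounds tested at 2 doses, normalized to buffer and Salinomycin controls.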
Pf growth 48h – P. falciparum growth inhibition at 48 hours (one generation) | 310,000 tested, 5.9% active | P. falciparum luciferase growth in erythrocytes, 48 h | Potency, µM (doses to about 28.7 µM), actives largely listed as inhibitors | AID 504832
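Here the parasites carry a stable luciferase gene and grow inside erythrocytes in Albumax-based RPMI medium with compound for one erythrocytic cycle. Activity is scored as loss of luminescent signal.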
FBPA Giardia inh – Giardia lamblia aldolase inhibition; Potency, µM (series often up to 59.6 µM), most hits filed as inhibitors; A8B2U2; 290,000 tested, 0.71% active; purified Giardia FBPA; AID 2451; also: nearly all actives have a fitted effect of over 55% in size
Target sequence (A8B2U2 whole entry, looked up): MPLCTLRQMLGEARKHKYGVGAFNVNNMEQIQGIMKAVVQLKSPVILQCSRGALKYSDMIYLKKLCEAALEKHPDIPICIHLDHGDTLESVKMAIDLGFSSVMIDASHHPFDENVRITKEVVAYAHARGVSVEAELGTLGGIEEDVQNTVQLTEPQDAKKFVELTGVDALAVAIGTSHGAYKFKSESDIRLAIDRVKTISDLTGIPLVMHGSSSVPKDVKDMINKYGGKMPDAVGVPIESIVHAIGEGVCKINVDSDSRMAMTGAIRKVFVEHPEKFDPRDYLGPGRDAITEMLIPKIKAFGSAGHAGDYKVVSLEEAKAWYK
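Giardia FBPA (40 nM reagent) was preincubated 10 min at RT with compound (up to 57.5 uM final), then substrate plus GAPDH/TPI/NAD/arsenate coupling system with diaphorase/resazurin was added; resorufin fluorescence (525/598 nm) was read after 20 min.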
A number is an active result; 0 = inactive; ? = inconclusive; - = no result shown; [ ] = dose if it differs, or a comment. Unless noted, calls follow the shape of the dose curve; as a rule, active = well fitted curve in the direction sought with a large enough effect; inconclusive = small, poorly fitted or top-dose-only effect, or another doubt; inactive = no such curve, though single readings can be large; an effect the other way counts as inactive or inconclusive.

SMILES	Pf growth 96h	Sm TGR block	HCMV antiviral	Pf growth 48h	FBPA Giardia inh
C[C@@H](NC(=O)[C@@H]1[C@@H](CO)[C@@H]2Cn3c(cccc3=O)[C@@H]2N1C(=O)C1CC1)c1ccccc1	-	-	0	-	-
Cc1ccc(-c2csc(NC(=S)NC(=O)c3ccco3)n2)cc1	?	0	0	0	0
O=C(Nc1ccn(CCOC(=O)c2ccccc2)c(=O)n1)c1ccccc1	-	-	0	-	-
O=C(c1ccccc1C(F)(F)F)N1CC2ON=C(c3c(F)cccc3Cl)C2C1 (centres undefined)	-	-	0	-	-
O=C(CN1CCN(c2ccc(O)cc2)CC1)Nc1ccccc1C(=O)NCCc1ccccc1	?	40µM	-61	?	-
CN=C1SC(CC(=O)Nc2ccccc2F)C(=O)N1/N=C/c1ccc(O)c(OC)c1 (centres undefined)	0[5.75 µM]	0	0	0	0
CC(=O)N1CCn2c3c(c4cc(C)ccc42)CCCC31 (centres undefined)	0	0	0	0	0
Cc1occc1C(=O)NCCCCNC(=O)c1ccoc1C	-	0	-98	0	0
COc1ccc(S(=O)(=O)N2CCN(C(=O)C3COc4ccccc4O3)CC2)cc1 (centres undefined)	?	18µM	0	?	-
O=C(Nc1ccccc1)N(CCCN1CCOCC1)Cc1cc2cc3c(cc2[nH]c1=O)OCCO3	0	0	0	13.1µM	0
CCOC(=O)c1noc2ncn(CC(=O)Nc3cccc(C(F)(F)F)c3)c(=O)c12	-	0	0	-	-
N#CC1=C(S)N(c2ccccc2)C(c2ccc(-c3cc(Cl)ccc3Cl)o2)NC1=O (centres undefined)	0	0	0	0	0
COC(=O)c1ccc(N2C(=O)CC(N(C)CCc3ccc(OC)c(OC)c3)C2=O)cc1 (centres undefined)	0	22µM	0	0	0
CC(C)(CNC(=O)c1cccc(NS(=O)(=O)c2ccc(Br)cc2)c1)N1CCOCC1	0	0	0	0	-
CCN1CCN(CC(=O)Nc2ccc(C)c(Br)c2)CC1	0	0	0	-	?
COc1cccc([C@@H]2Oc3ccc(OC)cc3C[C@H]2OC(=O)N[C@H](C)C2CCCCC2)c1	-	-	-	-	0
O=C(c1ccc(Cl)cc1)N1CCN(c2ccnc3cc(Cl)ccc23)CC1	0	-	?	13µM	0
COc1cc(Cl)ccc1NC(=O)COc1ccccc1C(=O)N1CCN(c2ccc(O)cc2)CC1	?	0	?	5.9µM	?
O=S(=O)(NCC(O)COCc1ccco1)c1cccs1 (centres undefined)	0	13µM	0	0	0
COc1ccc(C(=O)NCc2oc(-c3ccccc3)cc2C(=O)O)cc1	-	?	-86	0	0
C#CCNC(=O)C1=C[C@H](c2csc3ccccc23)C[C@H](OCCCCO)O1	?	44.7µM	0	?	0
Cc1ccc(C)c(N2CCN(C(=O)C3CCN(S(=O)(=O)c4cn(C)cn4)CC3)CC2)c1	-	0	0	-	-
Cc1ccc(S(=O)(=O)N2CCOCC2)cc1NC(=O)COC(=O)COc1ccccc1[N+](=O)[O-]	-	-	0	-	-
CCSc1nnc2c(n1)OC(c1sccc1C)N(C(C)=O)c1ccccc1-2 (centres undefined)	-	0	-60.1	-	-
CCOc1cc(C(=O)Nc2ccc(S(=O)(=O)NC3=NCCCCC3)cc2)cc(Br)c1OC	?	0	0	0	-
SMILES	Pf growth 96h	Sm TGR block	HCMV antiviral	Pf growth 48h	FBPA Giardia inh
COc1cccc(N2CCN(CC(=O)Nc3ccccc3C(=O)NCc3ccccc3)CC2)c1	?	0	0	9.3µM	-
CC(=O)C1=C(C)Nc2ncnn2C1c1ccccc1OCc1ccccc1 (centres undefined)	0	?	0	8.28µM	0
Cc1ccc2cc(C3CC(c4ccco4)=NN3S(C)(=O)=O)c(Cl)nc2c1 (centres undefined)	0	11µM	0	?	0
Cc1ccc(NC2CCCN(C(=O)CN3C(=O)c4ccccc4C3=O)C2)cc1C (centres undefined)	15µM	0	0	?	-
Cc1ccc(N2C(=O)c3ccc(C(=O)N4CCN(c5cccc(C)c5C)CC4)cc3C2=O)cc1	0	0	0	0	0
O=c1c2ccccc2ncn1CCCOc1ccccc1[N+](=O)[O-]	0	0	0	0	0
Cc1ccc(C(Nc2ccccn2)c2ccc3cccnc3c2O)cc1 (centres undefined)	-	1µM	-64.3	-	-
CC(C)COC(=O)c1cccc2c1-c1ccccc1/C2=N\O	?	0	0	0	0
Cc1ccc(S(=O)(=O)Nc2cc(C)c(O)cc2C)cc1	0	0	-76	0	0
CCOC(=O)c1nn(-c2ccc(OCC)cc2)c2nc(-c3ccco3)c(C#N)c(=O)n12	?	0	0	11.7µM	0
